Here are results for 26 compounds from PubChem BioAssay (NCI).

Among the test systems are BT-549 breast; MDA-MB-435 melanoma; SW-620 colon; HCT-116 colon; HCC-2998 colon; KM12 colon; MCF7 breast.
Holding throughout (assay): NCI-60 one-dose screen, 48 h (100 = growth as untreated, 0 = no growth, -100 = all killed)
Details in all cases: 10 µM unless noted

Compounds without any hit were thinned out: in the full panel of roughly 83,000, 20% have a hit.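 A percent growth of 40 corresponds to 60% growth inhibition; 0 means no net growth; -100 means all cells died. Active threshold: below 10.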 Unmarked numbers belong to inactive results. Active and inactive are the calls of the source.

As for `C#Cc1nc(C2=C(C)C(O)/C(=N/O)C2)cs1` (stereo not given), the growth in the experiment with BT-549 breast was 111%; with MDA-MB-435 melanoma, 95.6%; in the experiment with SW-620 colon, 123%; in the experiment on HCT-116 colon, 100%; with HCC-2998 colon it was 117%; in the experiment on KM12 colon, 42.9%.
On to `Cc1ccc(-c2nc(C(Cl)Cl)nc3cc(-c4ccccc4)nn23)cc1`, for which the growth in the experiment with BT-549 breast is 53.6%; in the experiment on MDA-MB-435 melanoma, 16.1%; in the experiment on SW-620 colon, -40.3% (active); in the experiment with HCT-116 colon, 11.8%; in the experiment on HCC-2998 colon it was -55.8% (active); in the experiment with KM12 colon, -6.93% (active).
For the compound `CCOC(=O)c1c(Nc2ccccc2)nn2c(N)c(C#N)c(-c3ccc(F)cc3)nc12`, the growth is 98.7% with BT-549 breast; 81.2% with MDA-MB-435 melanoma; 86.5% in the experiment with SW-620 colon; 87.4% in the experiment with HCT-116 colon; 110% in the experiment on HCC-2998 colon.
In the case of `C=C1CC[C@H]2[C@@](C)(CCC3OC(c4ccc(OCc5cn(C6CC(OC(C)=O)C(OC(C)=O)C(COC(C)=O)O6)nn5)cc4)OC[C@]32C)[C@@H]1/C=C/C1=CCOC1=O` (stereo not given in full), the growth in the experiment with BT-549 breast is 61.2%; in the experiment with MDA-MB-435 melanoma it was 85.4%; in the experiment with SW-620 colon it was 96.1%; in the experiment with HCT-116 colon, 48.3%; in the experiment with HCC-2998 colon, 100%.
On to `O=C(CN1C(=O)/C(=C/c2ccccc2)SC1=S)N1CCOCC1`, for which the growth in the experiment with BT-549 breast was 97.5%; in the experiment with MDA-MB-435 melanoma, 96.2%; in the experiment with SW-620 colon, 87.2%; in the experiment on HCT-116 colon it was 98.3%; in the experiment on HCC-2998 colon, 112%; in the experiment on KM12 colon, 100%.
With `O=C1[C@H]2Cc3c([nH]c4ccccc34)[C@@H](c3ccc(Br)cc3)N2C(=O)CN1C1CCN(Cc2ccccc2)CC1`, the growth in the experiment on BT-549 breast was 93.4%; with MDA-MB-435 melanoma, 36.9%; in the experiment on SW-620 colon, 33.5%; in the experiment with MCF7 breast, 6.48% (active); in the experiment on HCT-116 colon, 9.04% (active); in the experiment with KM12 colon, 36.7%.
As for `N[C@@H](Cc1cn(-c2ccnc3ccccc23)nn1)C(=O)O`, the growth is 118% in the experiment with BT-549 breast; 106% in the experiment with MDA-MB-435 melanoma; 104% in the experiment on SW-620 colon; 104% in the experiment with HCT-116 colon; 104% in the experiment with HCC-2998 colon.
As for `Cc1ccc2c(n1)C(=O)C(Cl)=C(Nc1cccc(C(C)C)c1)C2=O`, the growth with BT-549 breast is 58.7%; in the experiment on MDA-MB-435 melanoma it was -70.6% (active); with SW-620 colon, 28.3%; in the experiment on MCF7 breast, -56.7% (active); with HCT-116 colon it was 13.1%; in the experiment with KM12 colon, 80%.
For `Clc1ccc2oc3c(NCCCN4CCOCC4)c4ccccc4nc3c2c1`, the growth is 67.8% in the experiment with BT-549 breast; 22% in the experiment on MDA-MB-435 melanoma; 15% in the experiment with SW-620 colon; 14.8% in the experiment with HCT-116 colon; 28.9% with HCC-2998 colon.
For the compound `COc1ccccc1C(=O)CSc1nc(Nc2ccc(S(N)(=O)=O)cc2)c2ccccc2n1`, the growth in the experiment on BT-549 breast was 111%; in the experiment with MDA-MB-435 melanoma, 90.4%; in the experiment on SW-620 colon, 98.1%; in the experiment with HCT-116 colon it was 77%; in the experiment on HCC-2998 colon it was 103%; with KM12 colon it was 78.4%.
Regarding `N#Cc1c(-c2ccc(Cl)cc2)nc(SCc2ccccc2)nc1N1CCNCC1`, the growth with BT-549 breast was 90.5%; with MDA-MB-435 melanoma, 71.4%; in the experiment on SW-620 colon, -50.2% (active); in the experiment on HCT-116 colon, -74.3% (active); in the experiment on HCC-2998 colon, -37.3% (active); in the experiment on KM12 colon, 39.6%.
Regarding `O=C1c2c(c3c4cc(Br)ccc4[nH]c3c3ccc4ccccc4c23)C(=O)N1CCO`, the growth is 105% in the experiment with BT-549 breast; 94.8% in the experiment with MDA-MB-435 melanoma; 75.9% with SW-620 colon; 84.2% with HCT-116 colon; 103% with HCC-2998 colon.
In the case of `N#Cc1nc(-c2ccccc2)oc1S(=O)(=O)N1CCCCC1`, the growth in the experiment on BT-549 breast is 85.7%; in the experiment with MDA-MB-435 melanoma it was 68%; in the experiment with SW-620 colon, -12.8% (active); in the experiment on HCT-116 colon, 21.2%; with HCC-2998 colon, 105%; in the experiment with KM12 colon it was 101%.
For `O=C(CSc1nnc(-c2ccc3nc(-c4ccc(Cl)cc4)[nH]c3c2)o1)Nc1ccc(C(=O)/C=C/c2ccc(Cl)cc2)cc1`, the growth in the experiment on BT-549 breast is 99.6%; in the experiment with MDA-MB-435 melanoma, 99.9%; with SW-620 colon, 103%; in the experiment with HCT-116 colon, 77.8%; in the experiment on HCC-2998 colon it was 116%; with KM12 colon, 99.3%.
On to `COc1ccc(NC2=CC(=O)C(C)=C(C)C2=O)cc1`, for which the growth was 119% in the experiment with BT-549 breast; 7.8% (active) in the experiment on MDA-MB-435 melanoma; 101% with SW-620 colon; 80.6% in the experiment with HCT-116 colon; 101% in the experiment on KM12 colon.
For `Cc1cc(C(NC(=O)CCCCCNc2cccc3c2C(=O)N(C2CCC(=O)NC2=O)C3=O)c2cccnc2)c(O)c2ncccc12` (stereo not given), the growth is -30.8% (active) with BT-549 breast; 30.7% with MDA-MB-435 melanoma; 13.3% in the experiment with SW-620 colon; 24.8% in the experiment with HCT-116 colon; 2.27% (active) in the experiment on HCC-2998 colon; 17.6% in the experiment with KM12 colon.
Take `O=c1[nH]c2ccccc2cc1CSc1ccccc1Nc1nccc(-c2ccc(C(F)(F)F)cc2)n1`: the growth in the experiment with BT-549 breast was 112%; with MDA-MB-435 melanoma, 74.6%; in the experiment on SW-620 colon it was 68.1%; in the experiment on HCT-116 colon, 43.4%; with HCC-2998 colon, 90.4%.
`O=C(CCCN1C(=O)/C(=C/c2ccccc2F)SC1=S)N1CCOCC1`: the growth was 114% in the experiment with BT-549 breast; 82.7% in the experiment with MDA-MB-435 melanoma; 95.2% in the experiment on SW-620 colon; 88.7% in the experiment with HCT-116 colon; 119% with HCC-2998 colon; 85.4% with KM12 colon.
Take `CC(C)(C)Nc1nc2c(OCCc3ccccc3)cccn2c1-c1cccc(F)c1`: the growth in the experiment on BT-549 breast was 11.8%; with SW-620 colon it was 9.7% (active); in the experiment on MCF7 breast, -13.4% (active); in the experiment with HCT-116 colon, -32.8% (active); in the experiment on HCC-2998 colon, 4.84% (active).
`CC(=O)Oc1ccccc1C(=O)Nc1cc(C(C)C)ccc1C`: the growth in the experiment on BT-549 breast is 37.5%; in the experiment with SW-620 colon it was 23.8%; in the experiment on MCF7 breast, 9.56% (active); in the experiment on HCT-116 colon it was 11.3%; in the experiment on HCC-2998 colon, 20.5%; with KM12 colon, 11.1%.
Regarding `CCN1C(=S)N(CC)C2C1N=C(SC)N2/N=C/C=C/c1ccccc1[N+](=O)[O-]` (stereo not given), the growth in the experiment on BT-549 breast is 107%; with SW-620 colon, 99.4%; in the experiment on MCF7 breast, 76.9%; in the experiment on HCT-116 colon it was 82.2%; in the experiment on HCC-2998 colon it was 112%.
Take `O=C(N/N=C/c1ccco1)c1[nH]c2ccc(Br)cc2c1-c1ccccc1`: the growth with BT-549 breast is -17.1% (active); in the experiment with SW-620 colon it was 24.8%; in the experiment on MCF7 breast it was 10.7%; with HCT-116 colon, -12.9% (active); with HCC-2998 colon, 23%.
Consider `COc1cc(OC)c(C2C(Cl)C(=O)N2Nc2ncnc3ccccc23)cc1OC` (stereo not given), for which the growth in the experiment with BT-549 breast is 89.6%; with SW-620 colon it was 108%; in the experiment with HCT-116 colon it was 96.5%; in the experiment on HCC-2998 colon, 111%; with KM12 colon it was 101%.
With `N#Cc1nc(-c2ccccc2)oc1S(N)(=O)=O`, the growth with BT-549 breast is 67.6%; in the experiment with SW-620 colon, 21.1%; with MCF7 breast it was 30.9%; with HCT-116 colon, 46.8%; in the experiment with HCC-2998 colon it was 110%; with KM12 colon, 83.9%.
With `COc1cc(N=Cc2sc(Nc3nccs3)nc2O)cc(OC)c1OC`, the growth with BT-549 breast was 93.6%; in the experiment with SW-620 colon, 97.3%; in the experiment on MCF7 breast, 71.5%; in the experiment on HCT-116 colon, 94.2%; in the experiment on HCC-2998 colon it was 111%; with KM12 colon, 89.9%.
For the compound `COc1ccc(-c2nn3c(-c4ccccc4F)nnc3s2)cc1`, the growth in the experiment with BT-549 breast is 50.9%; in the experiment with SW-620 colon, 34.4%; in the experiment on MCF7 breast, 36.8%; with HCT-116 colon, 42%; with HCC-2998 colon it was 70%; with KM12 colon it was 31.8%.
